The results in this text go back to PubChem BioAssay (EPA / NIEHS).

The structures appear in SMILES notation. Results filed as inconclusive are left out. Calls of active or inactive are those of the source. The calls were made as follows: active = hit-call score of the fitted dose curve at least 0.9, where 1 is the maximum; inconclusive = response in the unintended direction; inactive = score below 0.9.

Read-out in this test: glucuronosyltransferase (UGT1A1), UGT1A1 (gene 54658)
Briefly: CLD_UGT1A1_6hr: CellzDirect (CLD) Gene Expression Assay for glucuronosyltransferase (UGT1A1) at 6 hours (AID 2283672). As for the experimental part: CLD_6hr is a cell-based, multiplexed-readout assay that uses hepatocyte, a human liver primary cell, with measurements taken at 6 hours after chemical dosing in a 96-well plate.CLD_UGT1A1_6hr is one of 16 assay component(s) measured or calculated from the CLD_6hr assay. It is designed to make measurements of mRNA induction, a form of inducible reporter, as detected with chemiluminescence signals by Quantitative Nuclease Protection Assay (qNPA) technology.Data from the assay component CLD_UGT1A1_6hr was analyzed at the endpoint, CLD_UGT1A1_6hr, in the positive analysis fitting direction relative to DMSO as the negative control and baseline of activity. Using a type of inducible reporter, gain-of-signal activity can be used to understand changes in the reporter gene as they relate to the gene UGT1A1. Furthermore, this assay endpoint can be referred to as a primary readout. To generalize the intended target to other relatable targets, this assay endpoint is annotated to the transferase intended target family, where subfamily is glucuronosyltransferase.
Human hepatocyte cultures were treated daily for two consecutive days with fresh dosing solutions containing appropriate concentrations of the 320 ToxCast chemicals (chemical identities were blinded to CellzDirect and other ToxCast collaborators), vehicle control (0.2% DMSO), and positive control inducers as summarized in Table 1. Due to the large number of treatment groups and chemicals examined, the ToxCast chemicals were divided into two groups (spanning two independent cultures of hepatocytes from separate donor preparations (Hu778: ToxCast plates 1 and 2; Hu776: ToxCast plates 3 and 4). Each preparation of human hepatocyte cultures was treated with respective vehicle control, medium only control, set of six positive controls/reference chemicals for the five hepatic receptor pathways, and a subset of eight of the ToxCast chemicals (indoxacarb, pyrithiobac-sodium, norflurazon, cyhalofop-butyl, methomyl, thiram, acetochlor, and propiconazole). These replicate data, coupled with internal replicates designed within the blinded ToxCast chemical library, provided additional data to evaluate interindividual differences between hepatocyte preparations and their potential impact on chemical profiles.Cell morphology and integrity were evaluated using phase-contrast microscopy as an indicator of hepatocyte cell health (Tyson & Green, 1987). Cultures for each treatment group (i.e., media, vehicle [0.2% DMSO], positive control inducers [multiple concentrations], and the ToxCast chemicals [multiple concentrations]) were observed and cell morphology was assessed relative to vehicle control cultures at each harvest time point (0, 6, 24, or 48 h). […] Images were evaluated at the conclusion of the study to assess changes in cell integrity and account for the effects of chemical exposure on uncharacteristic changes in concentration-dependent gene expression profiles. The results from these determinations of apparent cytotoxicity were annotated (yes/no) alongside the corresponding qNPA data for reference.At the conclusion of each treatment period, hepatocyte cultures (96-well) were washed with 1 volume of HBSS, lysed by addition of 25 ul ArrayPlate lysis buffer (HTG, Tucson, AZ), and 70 ul/well of Denaturation Oil, denatured by incubation at 95C for 10 min, and frozen at approximately -70C until analysis by nuclease protection assay (qNPA) (Roberts et al., 2007). For qNPA analysis, cell lysates were thawed at 50C for approximately 30 min, qNPA probes were added, and samples were incubated at 95C for 10 min to begin the detection process by denaturing the target RNA, dissociating the duplexes and secondary structure hybridization. At the conclusion of the hybridization period, S1 nuclease reagent was added to each sample to digest all nonprotected nucleotides at 50C for 60-90 min. […]
On to `CCOC(=O)CC(SP(=O)(OC)OC)C(=O)OCC` (stereo not given), for which the result was inactive.

In the case of `CCOP(=S)(Oc1cnc(C(C)(C)C)nc1)OC(C)C` (stereo not given), the call was inactive.

As to `N#CSCSC#N`, the call was inactive.

Consider `CCOP(=S)(OCC)Oc1ccc2c(C)c(Cl)c(=O)oc2c1`, for which the call was inactive.

For `CC(C)N(C(=O)SCC(Cl)=C(Cl)Cl)C(C)C`, the result was inactive.

Turning to `Cc1nn(-c2cc(NS(C)(=O)=O)c(Cl)cc2Cl)c(=O)n1C(F)F`, the result was inactive.

Turning to `CNC(=O)ON=C(C)SC`, the outcome was inactive.

Turning to `CSc1nnc(C(C)(C)C)c(=O)n1N`, the call was inactive.

With `CCC(=NOC/C=C/Cl)C1=C(O)CC(C2CCOCC2)CC1=O` (stereo not given), the result was inactive.

With `CCOP(=S)(OCC)Oc1ccc([N+](=O)[O-])cc1`, the compound was called inactive.

As to `COc1cccc(C(=O)NN(C(=O)c2cc(C)cc(C)c2)C(C)(C)C)c1C`, the compound was classed as inactive.

Turning to `CC(C)[C@H](C(=O)O[C@H](C#N)c1cccc(Oc2ccccc2)c1)c1ccc(Cl)cc1`, the result was inactive.

In the case of `Cc1ccn2nc(S(=O)(=O)Nc3c(F)cccc3F)nc2n1`, the outcome was inactive.

Turning to `Cc1cc(C2CC2)nc(Nc2ccccc2)n1`, the compound was called inactive.

Regarding `CC1(C(=O)Nc2ccc(O)c(Cl)c2Cl)CCCCC1`, the result was inactive.

Turning to `C[N+]1(C)CCCCC1`, the compound was classed as inactive.

Turning to `CN1COCN(Cc2cnc(Cl)s2)C1=N[N+](=O)[O-]`, the call was inactive.

With `CCc1cccc(C)c1N(C(=O)CCl)C(C)COC` (stereo not given), the compound was called inactive.

As to `COP(=O)(NC(C)=O)SC` (stereo not given), the call was inactive.

Consider `CC(C)=CC1C(C(=O)OCN2C(=O)C3=C(CCCC3)C2=O)C1(C)C` (stereo not given), for which the result was inactive.

In the case of `CON=C(C(=O)OC)c1ccccc1CON=C(C)c1cccc(C(F)(F)F)c1`, the compound was called inactive.

Take `CC(COc1ccc(Oc2ccccc2)cc1)Oc1ccccn1` (stereo not given): the compound was called inactive.

In the case of `CCOP(=S)(OCC)SCCSCC`, the outcome was inactive.

Turning to `CCCSP(=O)(OCC)SCCC`, the outcome was inactive.

Turning to `CN(C)[C@@H]1C(=O)C(C(N)=O)=C(O)[C@@]2(O)C(=O)C3=C(O)c4c(O)cccc4[C@@](C)(O)[C@H]3[C@H](O)[C@@H]12`, the call was inactive.

Take `CCCOCC(=Nc1ccc(Cl)cc1C(F)(F)F)n1ccnc1`: the compound was called inactive.

For `CCOP(=O)(SC(C)CC)N1CCSC1=O` (stereo not given), the outcome was inactive.

In the case of `CC1=NNC(=O)N(/N=C/c2cccnc2)C1`, the outcome was inactive.

Turning to `CCOP(=O)(OCC)Oc1cc(C)nc(C(C)C)n1`, the compound was called inactive.

With `CCOP(=O)(NC(C)C)Oc1ccc(SC)c(C)c1` (stereo not given), the compound was classed as inactive.

In the case of `CC(Oc1cccc(Cl)c1)C(=O)O` (stereo not given), the call was inactive.

In the case of `CSC1=N[C@@](C)(c2ccccc2)C(=O)N1Nc1ccccc1`, the result was inactive.

Take `CCc1cccc(CC)c1N(COC)C(=O)CCl`: the outcome was inactive.

Regarding `CCCCSP(=O)(SCCCC)SCCCC`, the call was inactive.

In the case of `CCCSP(=O)(OCC)Oc1ccc(Br)cc1Cl` (stereo not given), the result was inactive.

As to `CCOC(=O)COc1cc(-c2nn(C)c(OC(F)F)c2Cl)c(F)cc1Cl`, the compound was called inactive.

For `CN(C)NC(=O)CCC(=O)O`, the result was inactive.

Turning to `CC(=NC#N)N(C)Cc1ccc(Cl)nc1`, the result was inactive.

Consider `COc1cc(OC)nc(Sc2cccc(Cl)c2C(=O)O)n1`, for which the result was inactive.

For the compound `CNc1cnn(-c2cccc(C(F)(F)F)c2)c(=O)c1Cl`, the call was inactive.
